Results as given in PubChem BioAssay (EPA / NIEHS).
Results filed as inconclusive are left out. Calls of active or inactive are those of the source. How the source made its calls, unless noted: active means hit-call score of the fitted dose curve at least 0.9, where 1 is the maximum; inactive means score below 0.9.

Legend:
[1] = target: Nuclear respiratory factor 1 (Homo sapiens) (UniProt Q16656); test: ATG_NRF1_CIS: Attagene CIS-FACTORIAL HepG2 Assay for human Nuclear Respiratory Factor 1 (NRF1) Orphan Gene (AID 2282987); conditions: HepG2 NRF1 cis-element reporter, Attagene multiplex; actives raise or lower the signal
In short: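 Human hepatoma HepG2 cells carrying transfected promoter-regulated reporter units were incubated with test chemicals for 24 h. Reporter transcripts were measured by RT-PCR plus capillary electrophoresis, and endpoints derived by bidirectional fitting with DMSO as baseline.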

[2] = ATG_NFI_CIS: Attagene CIS-FACTORIAL HepG2 Assay for human Nuclear Factor I (NFI) (AID 2282989); conditions: HepG2 cis-regulatory reporter, NFI response element transcription; actives raise or lower the signal
In short: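 Endogenous TF activity in HepG2 cells transiently transfected with cis-element-driven multiplexed reporter units, read 24 h after dosing. Reporter mRNA quantified by RT-PCR, 6-FAM labelling, HpaI digestion and capillary electrophoresis; bidirectional fit versus DMSO.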

[3] = target: Myc proto-oncogene protein (Homo sapiens) (UniProt P01106); test: ATG_Myc_CIS: Attagene CIS-FACTORIAL HepG2 Assay for human Myelocytomatosis (Myc) Proto-Oncogene Transcription Factor (AID 2282990); conditions: HepG2, Attagene cis-reporter transcription factor activity; actives raise or lower the signal
In short: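 Multiplexed cis-reporter transcription in HepG2 cells after 24 h chemical treatment. Reporter mRNA measured by RT-PCR and capillary electrophoresis fluorescence; activity fitted bidirectionally against DMSO control.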

[4] = ATG_NF_kB_CIS: Attagene CIS-FACTORIAL HepG2 Assay for human Nuclear Factor Kappa B (NF-kB) (AID 2282991); conditions: HepG2 Attagene cis-factorial NF-kB reporter mRNA; actives raise or lower the signal
In short: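 Multiplexed cis-reporter assay in transiently transfected HepG2. 24 h treatment; RNA isolated, RT-PCR, labelled fragments resolved by CE. DMSO baseline.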

[5] = ATG_NRF2_ARE_CIS: Attagene CIS-FACTORIAL HepG2 Assay for human Nuclear Factor Erythroid 2 Related Factor 2 (NFR2) response to Antioxidant Response Elements (ARE) (AID 2282992); conditions: HepG2 Attagene ARE/NRF2 reporter, transcription factor activity; actives raise or lower the signal
In short: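 Transient MRTU transfection of HepG2; 24 h compound exposure; TriZol RNA, RT with oligo(dT), PCR, 6-FAM primer extension, HpaI cut, CE. Bidirectional fit vs DMSO.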

[6] = ATG_Oct_MLP_CIS: Attagene CIS-FACTORIAL HepG2 Assay for human Octamer-Binding Transcription Factor (Oct) (AID 2282993); conditions: HepG2 Attagene cis-factorial Oct reporter, mRNA; actives raise or lower the signal
In short: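 HepG2 cells transiently transfected with cis-element-driven reporter transcription units (endogenous TF activity); 24 h compound exposure. Reporter mRNA quantified by RT-PCR, 6-FAM labelling, HpaI digestion and capillary electrophoresis; bidirectional fit versus DMSO baseline.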

[7] = target: Cellular tumor antigen p53 (Homo sapiens) (UniProt P04637); test: ATG_p53_CIS: Attagene CIS-FACTORIAL HepG2 Assay for human p53 Transcription Factor (AID 2282994); conditions: HepG2 p53 cis-element reporter, Attagene mRNA; actives raise or lower the signal
In short: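 HepG2, transient MRTU transfection (cis promoter elements, endogenous TFs); 24 h dosing; RNA isolation, RT-PCR, 6-FAM primer extension, HpaI digest, CE fluorescence; bidirectional fit vs DMSO.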

[8] = BSK_3C_TissueFactor: BioMAP Diversity Plus: 3C Assay for Tissue Factor Biomarker Activity (AID 2282997); conditions: BioMAP 3C HUVEC, tissue factor biomarker readout; actives raise or lower the signal
In short: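 ELISA read-out of Tissue Factor levels on human umbilical vein endothelium collected 24 h after chemical dosing. Gain or loss of signal was fitted relative to DMSO.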

[9] = BSK_3C_uPAR: BioMAP Diversity Plus: 3C Assay for Urokinase-type plasminogen activator receptor (uPAR) Biomarker Activity (AID 2282998); conditions: BioMAP 3C HUVEC, uPAR biomarker ELISA; actives raise or lower the signal
In short: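 Primary human umbilical vein endothelial cells, 3C system; surface uPAR measured by ELISA 24 h after dosing. Cytotoxicity via SRB total protein in parallel cultures; bidirectional fit against DMSO.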

[10] = BSK_3C_VCAM1: BioMAP Diversity Plus: 3C Assay for Vascular cell adhesion molecule 1 (VCAM1) Biomarker Activity (AID 2282999); conditions: BioMAP 3C HUVEC, VCAM1 ELISA, cytokine-stimulated; actives raise or lower the signal
In short: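 Human umbilical vein endothelial cells were dosed with compound for 24 h, after which cell-surface VCAM-1 was quantified by ELISA. Bidirectional curve fitting used DMSO as negative control and activity baseline.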

[11] = BSK_4H_Eotaxin3: BioMAP Diversity Plus: 4H Assay for Eotaxin 3 Biomarker Activity (AID 2283000); conditions: primary human endothelial cells (HUVEC); actives raise or lower the signal;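 further: CCL26 protein level quantified by ELISA in parallel with SRB cytotoxicity check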
In short: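 Chemicals were added to human umbilical vein endothelium cultures, and Eotaxin-3 was quantified by ELISA at 24 h. Values were derived by bidirectional fitting with DMSO serving as negative control and activity baseline.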

[12] = read-out: Intercellular Adhesion Molecule 1 (ICAM1), ICAM1 (gene 3383); test: BSK_3C_ICAM1: BioMAP Diversity Plus: 3C Assay for Intercellular Adhesion Molecule 1 (ICAM1) Biomarker Activity (AID 2283003); conditions: primary human endothelial cells (HUVEC); actives raise or lower the signal
In short: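 Human vascular endothelial primary cells, 3C conditions, 24 h treatment. ICAM-1 by ELISA.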

[13] = BSK_3C_Proliferation: Cell Proliferation Assessment in the BioMAP Diversity Plus: 3C Assay (AID 2283006); conditions: primary human endothelial cells (HUVEC);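 on AC50: potency may reflect either rise or fall in cell number versus DMSO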
In short: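 Proliferation of human vascular endothelial primary cells after 48 h dosing, quantified as SRB-stained protein at 560 nm relative to DMSO.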

[14] = target: Nuclear receptor subfamily 1 group I member 2 (Homo sapiens) (UniProt O75469); test: ATG_PXR_TRANS: Attagene TRANS-FACTORIAL HepG2 Assay for human Pregnane X Receptor (PXR) (AID 2283008; active means hit-call score of the fitted dose curve at least 0.9, where 1 is the maximum)
In short: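 Read-out is fluorescence of labelled reporter cDNA fragments separated by capillary electrophoresis after RT-PCR and HpaI digestion. Source: HepG2 cells carrying PXR-GAL4/UAS reporter constructs, treated 24 h; activity fitted upward relative to DMSO.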

[15] = target: human Retinoic Acid Receptor gamma (RARg), RARG (gene 5916) (UniProt P13631); test: ATG_RARg_TRANS: Attagene TRANS-FACTORIAL HepG2 Assay for human Retinoic Acid Receptor gamma (RARg) (AID 2283009; active means hit-call score of the fitted dose curve at least 0.9, where 1 is the maximum)
In short: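 HepG2, RARg-GAL4 TRANS system, 24 h exposure; reporter mRNA by RT-PCR + CE fluorescence; increase over DMSO.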

[16] = target: human Peroxisome Proliferator-activated Receptor delta (PPARd), PPARD (gene 5467) (UniProt Q03181); test: ATG_PPARd_TRANS: Attagene TRANS-FACTORIAL HepG2 Assay for human Peroxisome Proliferator-activated Receptor delta (PPARd) (AID 2283002; active means hit-call score of the fitted dose curve at least 0.9, where 1 is the maximum)
In short: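 Multiplexed trans-activation format: HepG2 liver cells expressing exogenous NR-Gal4 chimeras and GAL4-UAS reporters were exposed for 24 h. Reporter mRNA was detected by RT-PCR with capillary electrophoresis fluorescence; activity fitted as gain of signal relative to DMSO.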

[17] = target: human Retinoic Acid Receptor beta (RARb), RARB (gene 5915) (UniProt P10826); test: ATG_RARb_TRANS: Attagene TRANS-FACTORIAL HepG2 Assay for human Retinoic Acid Receptor beta (AID 2283004; active means hit-call score of the fitted dose curve at least 0.9, where 1 is the maximum)
In short: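 Transient transfection of HepG2 with multiple reporter units → chemical dosing, 24 h → total RNA isolation → RT with oligo(dT) → reporter-specific PCR, 6-FAM primer extension, HpaI digest → capillary electrophoresis. Positive direction vs DMSO control.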

[18] = target: Retinoic acid receptor alpha (Homo sapiens) (UniProt P10276); test: ATG_RARa_TRANS: Attagene TRANS-FACTORIAL HepG2 Assay for human Retinoic Acid Receptor alpha (RARa) (AID 2283005; active means hit-call score of the fitted dose curve at least 0.9, where 1 is the maximum)
In short: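 HepG2 cells transiently transfected with multiple reporter units expressing chimeric RARα-GAL4 fusion, with GAL4-UAS-driven reporters. After 24 h compound exposure, reporter mRNA induction quantified by RT-PCR and capillary electrophoresis with fluorescent labeling; gain-of-signal fitted relative to DMSO control.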

[19] = target: Peroxisome proliferator-activated receptor gamma (Homo sapiens) (UniProt P37231); test: ATG_PPARg_TRANS: Attagene TRANS-FACTORIAL HepG2 Assay for human Peroxisome Proliferator-activated Receptor-gamma (PPARg) (AID 2283007; active means hit-call score of the fitted dose curve at least 0.9, where 1 is the maximum)
In short: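 Human hepatoma HepG2, transient MRTU transfection, 24 h treatment. mRNA reporter signal by RT-PCR plus capillary electrophoresis, fluorescence detection; fitted for increase over DMSO negative control.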

[20] = target: human Peroxisome Proliferator-activated Receptor alpha (PPARa), PPARA (gene 5465) (UniProt Q07869); test: ATG_PPARa_TRANS: Attagene TRANS-FACTORIAL HepG2 Assay for human Peroxisome Proliferator-activated Receptor alpha (PPARa) (AID 2283001; active means hit-call score of the fitted dose curve at least 0.9, where 1 is the maximum;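 on AC50: potency for gain of reporter signal over DMSO so agonist or activator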)
In short: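 HepG2 cells transiently transfected with multiplexed GAL4-UAS reporter units and chimeric NR-Gal4 constructs were dosed for 24 h. Reporter mRNA was measured by RT-PCR with fluorescent labelling and capillary electrophoresis; gain of signal fitted against DMSO.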

Retinoic acid receptor alpha (Homo sapiens), sequence (P10276 whole entry, looked up, the tested form may be a part): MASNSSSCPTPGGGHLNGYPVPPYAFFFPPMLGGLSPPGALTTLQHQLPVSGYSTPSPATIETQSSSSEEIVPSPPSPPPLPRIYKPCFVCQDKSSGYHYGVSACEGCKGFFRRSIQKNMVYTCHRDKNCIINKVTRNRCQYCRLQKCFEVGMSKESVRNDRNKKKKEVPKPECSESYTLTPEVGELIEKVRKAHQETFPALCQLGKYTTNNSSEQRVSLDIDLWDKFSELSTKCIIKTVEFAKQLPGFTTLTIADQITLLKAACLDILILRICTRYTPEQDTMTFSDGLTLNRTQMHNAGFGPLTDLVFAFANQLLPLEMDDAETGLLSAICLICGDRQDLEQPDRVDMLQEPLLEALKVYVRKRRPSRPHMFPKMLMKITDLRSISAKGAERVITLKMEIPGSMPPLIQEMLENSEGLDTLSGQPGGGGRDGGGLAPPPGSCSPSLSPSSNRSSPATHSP
human Peroxisome Proliferator-activated Receptor alpha (PPARa), PPARA (gene 5465), sequence (Q07869 whole entry, looked up, the tested form may be a part): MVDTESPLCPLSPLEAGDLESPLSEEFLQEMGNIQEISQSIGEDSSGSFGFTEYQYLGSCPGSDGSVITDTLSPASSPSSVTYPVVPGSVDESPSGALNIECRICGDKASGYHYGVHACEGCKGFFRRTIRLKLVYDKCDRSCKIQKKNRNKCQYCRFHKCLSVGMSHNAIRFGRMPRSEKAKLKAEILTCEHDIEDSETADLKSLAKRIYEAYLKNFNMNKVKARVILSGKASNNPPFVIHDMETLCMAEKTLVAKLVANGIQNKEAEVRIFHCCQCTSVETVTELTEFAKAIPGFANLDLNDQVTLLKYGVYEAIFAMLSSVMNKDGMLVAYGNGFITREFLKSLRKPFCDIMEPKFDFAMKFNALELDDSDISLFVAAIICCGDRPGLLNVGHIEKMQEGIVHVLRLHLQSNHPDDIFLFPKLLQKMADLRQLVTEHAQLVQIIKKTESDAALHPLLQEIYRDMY
Peroxisome proliferator-activated receptor gamma (Homo sapiens), sequence (P37231 whole entry, looked up): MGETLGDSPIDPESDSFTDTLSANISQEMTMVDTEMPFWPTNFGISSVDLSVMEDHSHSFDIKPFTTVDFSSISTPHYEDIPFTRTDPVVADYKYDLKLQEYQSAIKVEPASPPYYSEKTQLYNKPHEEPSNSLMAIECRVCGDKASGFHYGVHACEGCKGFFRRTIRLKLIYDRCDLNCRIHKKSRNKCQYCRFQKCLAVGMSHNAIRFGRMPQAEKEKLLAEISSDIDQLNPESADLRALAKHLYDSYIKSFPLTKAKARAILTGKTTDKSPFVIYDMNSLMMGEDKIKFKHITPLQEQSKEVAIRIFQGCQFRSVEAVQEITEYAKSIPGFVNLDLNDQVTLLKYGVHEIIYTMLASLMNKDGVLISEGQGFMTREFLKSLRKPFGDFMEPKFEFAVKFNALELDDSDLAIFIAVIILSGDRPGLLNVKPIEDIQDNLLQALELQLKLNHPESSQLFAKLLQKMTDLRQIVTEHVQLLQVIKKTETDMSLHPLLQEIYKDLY
human Retinoic Acid Receptor gamma (RARg), RARG (gene 5916), sequence (P13631 whole entry, looked up, the tested form may be a part): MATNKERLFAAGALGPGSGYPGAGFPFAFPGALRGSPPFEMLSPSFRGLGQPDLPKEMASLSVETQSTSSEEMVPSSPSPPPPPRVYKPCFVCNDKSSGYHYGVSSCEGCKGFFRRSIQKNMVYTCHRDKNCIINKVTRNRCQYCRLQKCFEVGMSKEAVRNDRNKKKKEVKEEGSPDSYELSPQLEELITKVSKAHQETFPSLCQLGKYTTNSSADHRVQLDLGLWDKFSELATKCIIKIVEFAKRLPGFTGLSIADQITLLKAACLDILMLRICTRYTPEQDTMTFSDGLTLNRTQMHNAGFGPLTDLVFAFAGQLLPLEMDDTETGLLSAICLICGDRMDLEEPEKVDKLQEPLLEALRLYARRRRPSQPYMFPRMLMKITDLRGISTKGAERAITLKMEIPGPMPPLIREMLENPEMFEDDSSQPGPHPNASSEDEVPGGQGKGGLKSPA
Nuclear receptor subfamily 1 group I member 2 (Homo sapiens), sequence (O75469 whole entry, looked up, the tested form may be a part): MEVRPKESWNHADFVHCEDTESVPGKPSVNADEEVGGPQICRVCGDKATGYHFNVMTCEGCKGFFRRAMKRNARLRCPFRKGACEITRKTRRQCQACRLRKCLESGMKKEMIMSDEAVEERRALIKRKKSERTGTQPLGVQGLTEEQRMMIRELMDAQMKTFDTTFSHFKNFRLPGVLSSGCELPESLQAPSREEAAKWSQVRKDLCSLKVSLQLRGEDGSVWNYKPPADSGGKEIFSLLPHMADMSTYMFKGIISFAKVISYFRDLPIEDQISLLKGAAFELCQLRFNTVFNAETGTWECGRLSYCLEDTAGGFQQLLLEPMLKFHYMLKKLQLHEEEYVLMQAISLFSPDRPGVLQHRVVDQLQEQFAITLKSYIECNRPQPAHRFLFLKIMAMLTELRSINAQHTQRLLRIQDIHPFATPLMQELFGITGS
Myc proto-oncogene protein (Homo sapiens), sequence (P01106 whole entry, looked up): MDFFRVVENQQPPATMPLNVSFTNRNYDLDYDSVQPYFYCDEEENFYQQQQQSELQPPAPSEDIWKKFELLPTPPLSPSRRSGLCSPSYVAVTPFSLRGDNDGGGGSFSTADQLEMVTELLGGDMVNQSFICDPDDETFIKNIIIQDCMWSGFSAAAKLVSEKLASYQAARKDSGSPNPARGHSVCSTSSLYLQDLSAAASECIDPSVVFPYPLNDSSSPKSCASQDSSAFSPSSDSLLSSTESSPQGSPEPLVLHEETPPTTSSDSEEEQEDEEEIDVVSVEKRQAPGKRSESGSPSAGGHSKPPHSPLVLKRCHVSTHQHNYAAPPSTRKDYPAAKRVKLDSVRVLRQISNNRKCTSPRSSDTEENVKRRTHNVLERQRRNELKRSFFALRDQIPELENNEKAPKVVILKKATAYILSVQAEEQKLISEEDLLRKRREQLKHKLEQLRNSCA
Nuclear respiratory factor 1 (Homo sapiens), sequence (Q16656 whole entry, looked up): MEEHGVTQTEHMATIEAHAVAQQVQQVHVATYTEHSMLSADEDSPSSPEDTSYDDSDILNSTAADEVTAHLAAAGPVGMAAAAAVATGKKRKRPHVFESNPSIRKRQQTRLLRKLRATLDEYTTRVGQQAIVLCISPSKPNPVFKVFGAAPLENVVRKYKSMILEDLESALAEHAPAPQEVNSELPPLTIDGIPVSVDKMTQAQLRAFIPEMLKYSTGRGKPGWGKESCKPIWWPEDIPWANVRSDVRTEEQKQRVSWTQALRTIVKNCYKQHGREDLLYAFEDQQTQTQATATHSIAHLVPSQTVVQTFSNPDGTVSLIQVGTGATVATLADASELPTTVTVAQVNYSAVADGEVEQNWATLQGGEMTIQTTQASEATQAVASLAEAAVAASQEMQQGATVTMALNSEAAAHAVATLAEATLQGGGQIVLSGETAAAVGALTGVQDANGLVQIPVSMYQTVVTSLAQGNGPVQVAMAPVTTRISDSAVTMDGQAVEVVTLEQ
Cellular tumor antigen p53 (Homo sapiens), sequence (P04637 whole entry, looked up): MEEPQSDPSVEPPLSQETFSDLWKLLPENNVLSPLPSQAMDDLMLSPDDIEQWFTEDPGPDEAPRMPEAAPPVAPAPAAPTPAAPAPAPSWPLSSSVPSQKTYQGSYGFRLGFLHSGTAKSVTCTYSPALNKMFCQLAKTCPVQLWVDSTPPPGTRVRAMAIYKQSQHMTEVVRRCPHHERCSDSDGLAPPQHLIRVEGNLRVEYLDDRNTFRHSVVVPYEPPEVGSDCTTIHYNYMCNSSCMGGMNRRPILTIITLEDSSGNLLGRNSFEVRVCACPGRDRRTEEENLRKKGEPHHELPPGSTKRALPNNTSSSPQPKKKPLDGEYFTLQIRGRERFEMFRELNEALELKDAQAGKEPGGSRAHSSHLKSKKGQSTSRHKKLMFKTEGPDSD
human Peroxisome Proliferator-activated Receptor delta (PPARd), PPARD (gene 5467), sequence (Q03181 whole entry, looked up, the tested form may be a part): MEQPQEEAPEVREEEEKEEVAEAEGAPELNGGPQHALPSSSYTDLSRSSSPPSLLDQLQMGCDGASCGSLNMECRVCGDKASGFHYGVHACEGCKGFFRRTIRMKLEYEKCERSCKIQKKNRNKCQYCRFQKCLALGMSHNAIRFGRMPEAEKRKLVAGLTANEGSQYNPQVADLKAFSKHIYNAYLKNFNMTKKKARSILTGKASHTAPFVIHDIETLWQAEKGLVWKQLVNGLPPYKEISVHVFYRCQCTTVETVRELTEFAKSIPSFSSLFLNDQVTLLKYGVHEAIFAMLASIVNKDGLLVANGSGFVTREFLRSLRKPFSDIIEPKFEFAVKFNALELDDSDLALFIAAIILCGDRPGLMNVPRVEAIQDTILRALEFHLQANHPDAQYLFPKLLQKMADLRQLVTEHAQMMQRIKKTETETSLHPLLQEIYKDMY
human Retinoic Acid Receptor beta (RARb), RARB (gene 5915), sequence (P10826 whole entry, looked up): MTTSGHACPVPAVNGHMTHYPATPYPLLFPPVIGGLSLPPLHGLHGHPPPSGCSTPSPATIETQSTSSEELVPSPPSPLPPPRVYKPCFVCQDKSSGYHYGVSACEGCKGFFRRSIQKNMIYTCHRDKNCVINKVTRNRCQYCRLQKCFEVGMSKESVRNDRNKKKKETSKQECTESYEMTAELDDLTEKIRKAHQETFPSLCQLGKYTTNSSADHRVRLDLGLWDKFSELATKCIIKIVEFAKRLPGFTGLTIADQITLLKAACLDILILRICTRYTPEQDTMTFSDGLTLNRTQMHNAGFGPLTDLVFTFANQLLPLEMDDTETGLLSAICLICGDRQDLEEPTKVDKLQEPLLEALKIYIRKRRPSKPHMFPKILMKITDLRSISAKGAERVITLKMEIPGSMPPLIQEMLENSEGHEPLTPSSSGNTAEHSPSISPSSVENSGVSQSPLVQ

With `Cc1nc(C)nc(N2C[C@@H](C)N(c3ccnc([C@@H](C)O)n3)[C@@H](C)C2)n1` the outcome [1] was “inactive”, the outcome [2] was “inactive” and the outcome [3] was “inactive”. For the same compound, the outcome [4] was “inactive”, the outcome [5] was “inactive” and the outcome [6] was “inactive”. The outcome [7] was “inactive”, the outcome [8] was “inactive” and the AC50 [9] was 12.9 µM (active). The outcome [10] was “inactive”, the outcome [11] was “inactive” and the outcome [12] was “inactive”. The outcome [13] was “inactive”, the AC50 [14] was 82.4 µM (active) and the outcome [15] was “inactive”.
For `Nc1ccccc1N`, the outcome [1] was “inactive”, the AC50 [2] was 46.1 µM (active) and the outcome [3] was “inactive”. The outcome [4] was “inactive”, the AC50 [5] was 9.26 µM (active) and the AC50 [6] was 29 µM (active). The AC50 [7] was 32.4 µM (active), the outcome [8] was “inactive” and the AC50 [9] was 4.58 µM (active). For the same compound, the AC50 [10] was 11 µM (active), the outcome [16] was “inactive” and the outcome [12] was “inactive”. The outcome [17] was “inactive”, the outcome [18] was “inactive” and the AC50 [13] was 9.14 µM (active). The outcome [19] was “inactive”, the outcome [14] was “inactive” and the outcome [15] was “inactive”.
For `COC(=O)c1ccc(O)cc1`, the outcome [1] was “inactive”, the outcome [2] was “inactive” and the outcome [3] was “inactive”. The outcome [4] was “inactive”, the outcome [5] was “inactive” and the outcome [6] was “inactive”. The outcome [7] was “inactive”, the outcome [8] was “inactive” and the outcome [9] was “inactive”. The outcome [10] was “inactive”, the outcome [20] was “inactive” and the outcome [12] was “inactive”. The outcome [13] was “inactive” and the outcome [14] was “inactive”.
With `CCOC(=O)C(C)(C)Oc1ccc(Cl)cc1` the outcome [1] was “inactive”, the outcome [2] was “inactive” and the outcome [3] was “inactive”. For the same compound, the outcome [4] was “inactive”, the outcome [5] was “inactive” and the outcome [6] was “inactive”. For the same compound, the outcome [7] was “inactive”, the outcome [8] was “inactive” and the outcome [9] was “inactive”. For the same compound, the outcome [10] was “inactive”, the AC50 [20] was 37.2 µM (active) and the outcome [12] was “inactive”. For the same compound, the outcome [13] was “inactive” and the outcome [19] was “inactive”.
With `C=CCOC(=O)c1ccccc1C(=O)OCC=C` the outcome [1] was “inactive”, the outcome [2] was “inactive” and the outcome [3] was “inactive”. For the same compound, the outcome [4] was “inactive”, the AC50 [5] was 27.2 µM (active) and the outcome [6] was “inactive”. For the same compound, the outcome [7] was “inactive”, the outcome [8] was “inactive” and the outcome [9] was “inactive”. The outcome [10] was “inactive”, the outcome [20] was “inactive” and the outcome [12] was “inactive”. For the same compound, the outcome [18] was “inactive”, the outcome [13] was “inactive” and the outcome [19] was “inactive”. For the same compound, the outcome [14] was “inactive” and the outcome [15] was “inactive”.
For `Cc1c(C(=O)O)c(O)cc2c1C(=O)c1c(O)c([C@@H]3O[C@H](CO)[C@@H](O)[C@H](O)[C@H]3O)c(O)c(O)c1C2=O`, the outcome [1] was “inactive”, the outcome [2] was “inactive” and the outcome [3] was “inactive”. The outcome [5] was “inactive”, the outcome [6] was “inactive” and the outcome [7] was “inactive”. For the same compound, the outcome [8] was “inactive”, the outcome [9] was “inactive” and the outcome [10] was “inactive”. The outcome [20] was “inactive”, the outcome [12] was “inactive” and the outcome [18] was “inactive”. For the same compound, the outcome [13] was “inactive”, the outcome [19] was “inactive” and the outcome [15] was “inactive”.
With `COc1cccc2c1C(=O)c1c(O)c3c(c(O)c1C2=O)C[C@@](O)(C(=O)CO)C[C@@H]3O[C@H]1C[C@H](N)[C@H](O)[C@H](C)O1` the outcome [1] was “inactive”, the outcome [2] was “inactive” and the AC50 [3] was 2.48 µM (active). The AC50 [4] was 653 nM (active), the AC50 [5] was 1.56 µM (active) and the AC50 [6] was 0.719 µM (active). The AC50 [7] was 2.24 µM (active), the outcome [16] was “inactive” and the outcome [19] was “inactive”. The outcome [14] was “inactive” and the outcome [15] was “inactive”.
In the case of `NS(=O)(=O)c1cc2c(cc1Cl)NCNS2(=O)=O`, the outcome [1] is reported as “inactive”, the outcome [2] is reported as “inactive” and the outcome [3] is reported as “inactive”. For the same compound, the outcome [5] was “inactive”, the outcome [6] was “inactive” and the outcome [7] was “inactive”. For the same compound, the outcome [8] was “inactive”, the outcome [9] was “inactive” and the outcome [10] was “inactive”. For the same compound, the outcome [11] was “inactive”, the outcome [12] was “inactive” and the outcome [13] was “inactive”. The outcome [19] was “inactive” and the outcome [14] was “inactive”.
